In the library only some 3.6% were active in any assay of this set; here they are far more common.
MmCpn inh: inhibitors of Methanococcus maripaludis chaperonin TRiC (MmCpn). 0.031% of 330,000 active. Potency, µM (top dose mostly 76.9 µM), for inactives: at the highest dose activity, negative = inhibition, actives largely listed as inhibitors. purified Mm-Cpn ATPase, ADP Transcreener TR-FRET; further: on the % scale 0 is the no-effect control and ±100 the full control effect; nearly all actives have a fitted effect of over 80% in size
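Measured: ADP formation by purified Mm-CPN. Conditions: 25 nM protein, 10 uM ATP, Tris pH 7.4 with Mg2+, K+ and DTT, 37°C for 30 min. Detection: Transcreener HTRF after 30 min at room temperature.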
aSyn yeast inh: inhibitors of alpha-synuclein toxicity in yeast; 0.14% of 370,000 active; Potency, µM (doses to about 46.1 µM), for the others: at the highest dose growth rescue (activation), most hits filed as activators; AID 652106; Yeast expressing alpha-synuclein, growth rescue, BacTiter-Glo, 24 h; further: % of control where 0% means no effect; nearly all actives have a fitted effect of over 65% in size
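Rescue of yeast growth: cells expressing toxic alpha-synuclein, induced in galactose at OD600 0.02, incubated with compound 24 h at 30 C. ATP luminescence quantified growth; inhibitors of toxicity appear as activators.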
FUS suppressor: FUS proteinopathy suppression in yeast | S. cerevisiae FUS-expressing, growth rescue, OD600, 24 h | 0.24% of 390,000 active | Potency, µM (series often up to 76.6 µM), usual class: activators | AID 1347120;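 further: plate controls were DMSO vehicle for no effect and reference control for full effect; nearly all actives have a fitted effect of over 55% in size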
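S. cerevisiae expressing FUS from galactose induction served as the toxicity model. Growth after 24hr at 30C, read as absorbance at 600 nm, indicates suppression of toxicity; compounds dosed at several concentrations.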
TDP-43 yeast inh: TDP-43 toxicity inhibition in yeast. Potency, µM (titrated, usually from 46.1 µM), for inactives: top-dose growth rescue (activation), actives largely listed as activators. 1.8% of 410,000 active. TDP-43 expressing yeast growth rescue, BacTiter-Glo, 24 h; further: % of control where 0% means no effect; nearly all actives have a fitted effect of over 50% in size
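In this qHTS, compounds that restore growth of yeast expressing TDP-43 appear as activators. Cells (OD600=0.02, galactose medium, raffinose-pregrown) are incubated with compound 24 hr at 30 deg C and growth is quantified by BacTiter-Glo.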
ClpP mod: qHTS Assay for Activators of ClpP; AID 651965, 2013; purified B. subtilis ClpP, FRET peptide cleavage, 20 min; 1.9% of 340,000 active; Potency, µM (highest dose often 57.5 µM), inactives show at the highest dose activity change, negative = active; ATP-dependent Clp protease proteolytic subunit (Bacillus subtilis (strain 168)), P80244; active means well fitted falling curve with a large enough effect; inconclusive means small, poorly fitted or top-dose-only effect; inactive means no such curve, though single readings can be large or run the other way; further: the source files actives as falling curves though it sought activators and does not explain the sign; nearly all actives have a fitted effect of over 65% in size
Target sequence (P80244 whole entry, looked up): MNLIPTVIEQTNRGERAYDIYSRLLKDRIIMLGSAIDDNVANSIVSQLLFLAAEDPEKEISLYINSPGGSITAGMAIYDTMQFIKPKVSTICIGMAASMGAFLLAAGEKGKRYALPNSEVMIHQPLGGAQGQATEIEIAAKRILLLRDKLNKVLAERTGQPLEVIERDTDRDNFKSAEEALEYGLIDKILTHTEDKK
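ClpP 10 microg/mL final, pH 8 Tris/KCl buffer with BSA, glycerol, Tween-20; compound pinned in; FRET-FV substrate; RT 20 min; Ex320/Em430; ΔFRET vs ADEP 5.8 microM, DMSO, no enzyme.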
Abeta yeast res: compounds reversing amyloid beta toxicity in yeast. AID 1347071. Potency, µM (series often up to 46.1 µM), actives largely listed as activators. 0.063% of 410,000 active. yeast expressing A-beta42, growth rescue, OD600, 48 h; response scale: 0% DMSO, 100% iron-clioquinol control; further: nearly all actives have a fitted effect of over 55% in size
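Growth rescue measured by 600 nm absorbance after 48 h yeast culture at 30 C with compound. Values normalized between DMSO and an equimolar ferric chloride plus clioquinol control.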
* marks the source's active call; other numbers are inactive results; i = inactive; ? = inconclusive; / = no result given; [ ] = remark or other dose. Unless noted, the call rests on the fitted dose curve; in most records, active means well fitted curve in the direction sought with a large enough effect; inconclusive means small, poorly fitted or top-dose-only effect, or another doubt; inactive means no such curve, though single readings can be large; an effect the other way counts as inactive or inconclusive. Potency means the concentration at half of the fitted maximal effect.

SMILES | MmCpn inh | aSyn yeast inh | FUS suppressor | TDP-43 yeast inh | ClpP mod | Abeta yeast res
Clc1ccccc1-c1ccc(/C=N/n2cnnc2)o1 | -4% | 6% | i | 11µM* | -22% | i
CCOC(=O)C1=NOC(C(=O)NC2CCCC2)(C(=O)c2ccc(OC)cc2)C1 (stereo not given) | / | / | i | / | / | /
CC1(C)Cc2c(c(N3CCOCC3)nc3sc(C(N)=O)c(N)c23)CO1 | -2% | -3% | i | -3% | -1% | i
COc1ccc(S(=O)(=O)NCCc2csc(-c3ccc(F)cc3)n2)cc1F | / | / | i | 18µM* | -11% | i
C/C=C\C=C\C(=O)Nc1cccc(C2=NOC3(C2)C[C@@H](C(N)=O)N(C(=O)C(c2ccccc2)c2ccccc2)C3)c1 (stereo not given in full) | -2% | 4% | 32µM* | 8% | -2% | i
Cc1c(NC(=O)COC(=O)c2c3c(nc4ccccc24)CCCC3)c(=O)n(-c2ccccc2)n1C | -3% | 0% | i | -5% | 4% | i
O=C(CSc1nnc(COc2ccccc2)n1-c1ccccc1)Nc1ccc(S(=O)(=O)Nc2nccs2)cc1 | / | / | 20µM* | / | / | /
CCOC(=O)c1sc(=S)n(-c2ccc(OC)cc2)c1C | 1% | -1% | i | 20µM* | / | i
COc1ccc(N(Cc2cc3cc(C)ccc3[nH]c2=O)C(C)=O)cc1 | -2% | 4% | i | 7% | -27% | i
COC(=O)c1ccc(CSc2nnc(Nc3ccc(OC)cc3)s2)o1 | -2% | 0% | i | 14% | -1% | i
Cc1cccc(Nc2nc(-c3ccc(F)c(C)c3)cs2)n1 | 2% | -43% | i | 14µM* | / | ?
COc1ccc(S(=O)(=O)NCCc2sc(-c3cccnc3)nc2C)cc1OC | / | 0% | i | 17% | 4% | i
Oc1ccc2ccccc2c1C=Nn1c(-c2n[nH]c3c2CCC3)n[nH]c1=S | / | / | i | / | / | /
COc1ccc(C2=C(C)C(=O)N(Cc3ccc(C(=O)NCc4cccc(C)c4)cc3)S2(=O)=O)cc1 | / | / | i | 8% | 5% | i
CCOC(=O)Cc1cnc(NC(=O)Cn2nnc(-c3ccc(OCC)cc3)n2)s1 | 0% | 2% | i | ? | 22µM* | i
CCOC(=O)c1ccccc1NC(=O)N1CCOc2ccc(Cl)cc21 | / | / | i | 0% | ? | i
Cc1nc(C)c(-c2csc(Nc3ccc(Cl)cn3)n2)s1 | / | -27% | i | 13µM* | -22% | i
O=C(OC1CCCCC1)c1ccc(NC(=O)c2ccco2)cc1 | -2% | -26% | i | 35µM* | ? | i[9.22 µM]
O=C(CCCc1ccccc1)Nc1ccccc1[N+](=O)[O-] | 1% | 23% | i | 11µM* | 0% | i
O=c1oc2ccc(Br)cc2cc1-c1nc(-c2ccccc2)no1 | / | / | i | 11% | 1% | i
Cc1cc(N2CCN(c3cccc(C)c3C)CC2)n2cnnc2n1 | / | / | i | 22µM* | -3% | i
CC(C)c1nnc(N2C(=O)c3oc4ccccc4c(=O)c3C2c2cccc(O)c2)s1 (stereo not given) | / | / | i | ? | 2% | i
CN(C)c1ccc(/C=C2\C=Cc3cc([N+](=O)[O-])ccc32)cc1 | / | 0% | / | / | 1% | /
Oc1cccc(/C=N/c2c(-c3ccco3)nc3ccccn23)c1 | -6% | -27% | i | -20% | 28µM* | ?
NC(=S)N=Nc1ccc(O)cc1 | / | -15% | / | 13µM* | -15% | i
SMILES | MmCpn inh | aSyn yeast inh | FUS suppressor | TDP-43 yeast inh | ClpP mod | Abeta yeast res
CCOC(=O)c1c(C(F)(F)F)nc2ncccn12 | 1% | -12% | i | -15% | 25µM* | i
CCOC(=O)c1ccc(NC(=O)CCc2c(C)nc3c(c(C)nn3C(C)(C)C)c2C)cc1 | / | -11% | i | 27% | ? | i
Cc1ccc(Nc2ncnc3nc[nH]c23)cc1 | / | 0% | / | / | 1% | /
O=S(=O)(c1cc(Cl)ccc1Cl)N1CCCC1 | -2% | 7% | i | 29% | -1% | i
O=C(Nc1ccc(F)cc1)N1CCN(c2ccccc2F)CC1 | / | / | i | 2% | -10% | i
COc1ccc(S(=O)(=O)c2c(N)n(Cc3ccco3)c3nc4ccccc4nc23)cc1 | -3% | 6% | ? | 0% | 16µM* | i
N#CC(c1ccccc1)C(CC(=NO)c1ccccc1)c1ccccc1 (stereo not given) | / | ? | i | 18µM* | -1% | i
CC1CCN(c2nc(-c3ccncc3)nc3ccccc23)CC1 | -21% | ? | i | 13µM* | -8% | i
CCCCNc1c(-c2ccc(SC3CCCCC3)cc2)nc2cnccn12 | -2% | -54% | ? | 22µM* | 28µM* | i
Cc1ccc(NC(=O)C2CCN(c3nc4ccccc4nc3C(F)(F)F)CC2)cc1C | / | / | i | 19% | 0% | i
Cn1ccc2c(-c3cncc4ccccc34)cc3c(c21)C1CCC3C1 (stereo not given) | / | -20% | i | 28µM* | -11% | i
Nc1[nH]nc2nc(-c3ccccc3)[nH]c(=O)c12 | -2% | 1% | i | -3% | -5% | i
COc1ccccc1NC(=O)CSC1=Nc2ccccc2N=C(c2ccc(F)cc2)C1 | / | / | i | 14% | 1% | i
Cc1ccc(C(=O)c2cn(Cc3cccc(F)c3)c3nc(C)ccc3c2=O)cc1 | / | / | i | 14µM* | 0% | i
CC(C)N1CCCCC(NC(=O)c2ccc(F)c(F)c2)C1=O (stereo not given) | / | / | i | / | / | /
COc1ccc(-c2nc(SCC(=O)NCc3ccco3)c(-c3ccccc3)[nH]2)cc1OC | -1% | 2% | i | -3% | ? | i
Cc1cc2n(n1)C(c1c[nH]c3ccccc13)Nc1ccccc1-2 (stereo not given) | -2% | -33% | / | 7.9µM* | 22µM* | i
Clc1ccc(-c2ccc(/C=N/Nc3cc(N4CCOCC4)nc(N4CCOCC4)n3)o2)cc1 | 0% | -5% | ? | -18% | 7.9µM* | i
COc1ccc(-c2nc(CSCC(=O)N3CCN(c4ccccc4)CC3)c(C)o2)cc1 | / | / | i | 0% | -5% | i
O=C(Nc1sc2c(c1C(=O)NCC1CCCO1)CCC2)c1cc(=O)c2ccccc2o1 (stereo not given) | / | / | i | 20% | 12% | i
CSc1n[nH]c2nc3c(c(=O)n12)C1(CCCC1)Cc1ccccc1-3 | -2% | 2% | / | 5% | 28µM* | i

Screens (PubChem)
